The values below come from PubChem BioAssay (EPA / NIEHS).

In test [1] the target is human Retinoid X Receptor beta (RXRb), RXRB (gene 6257) (UniProt P28702). As to the kind of experiment: ATG_RXRb_TRANS: Attagene TRANS-FACTORIAL HepG2 Assay for human Retinoid X Receptor beta (RXRb) (AID 2283013; active means hit-call score of the fitted dose curve at least 0.9, where 1 is the maximum). In a few lines:
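Multiplexed TRANS reporter assay in HepG2; 24 h dosing; reporter mRNA by RT-PCR/CE fluorescence; gain-of-signal relative to DMSO.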

Read-out in test [2]: E-selectin (Homo sapiens) (UniProt P16581)
As to the kind of experiment: BSK_3C_Eselectin: BioMAP Diversity Plus: 3C Assay for Eselectin Biomarker Activity (AID 2283015).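 On outcome: cell surface E-selectin protein quantified by ELISA 24 h after dosing.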 As to conditions: primary human endothelial cells (HUVEC); actives raise or lower the signal. The procedure, abridged:
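E-selectin ELISA readout, fitted bidirectionally relative to DMSO, taken 24 h post-dosing in HUVEC cultures of the 3C system. Overt cytotoxicity tracked with sulforhodamine B staining of parallel wells.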

Read-out in test [3]: Interleukin-1 alpha (IL1a), IL1A (gene 3552)
In words: BSK_BE3C_IL1a: BioMAP Diversity Plus: BE3C Assay for Interleukin-1 alpha (IL1a) Biomarker Activity (AID 2283016). The settings on record: primary human bronchial epithelial cells; actives raise or lower the signal. The procedure, abridged:
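Cultures of primary human bronchial epithelial cells receive test chemical. After 24 h, IL-1a is quantified by ELISA, while parallel wells are fixed in TCA and SRB-stained for total protein. Changes in either direction are fitted relative to DMSO.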

Read-out in test [4]: Monocyte Chemoattractant Protein-1 (MCP1), CCL2 (gene 6347)
As to the kind of experiment: BSK_3C_MCP1: BioMAP Diversity Plus: 3C Assay for Monocyte Chemoattractant Protein-1 (MCP1) Biomarker Activity (AID 2283017). The settings on record: primary human endothelial cells (HUVEC); actives raise or lower the signal. In a few lines: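 MCP-1 was measured by ELISA 24 h after dosing in primary HUVEC 3C cultures and fitted in both directions relative to DMSO; cytotoxicity was checked by SRB total-protein staining in parallel wells.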

Read-out in test [5]: Monocyte Chemoattractant Protein-1 (MCP1), CCL2 (gene 6347)
As to the kind of experiment: BSK_4H_MCP1: BioMAP Diversity Plus: 4H Assay for Monocyte Chemoattractant Protein-1 (MCP1) Biomarker Activity (AID 2283018). The settings on record: primary human endothelial cells (HUVEC); actives raise or lower the signal. In a few lines:
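Readout: MCP-1 ELISA on compound-treated HUVEC, sampled 24 h post-dosing. Baseline and negative control DMSO; bidirectional fit. Overt toxicity checked alongside by sulforhodamine B protein staining at time of biomarker measurement.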

Read-out in test [6]: Human Leukocyte Antigen - DR isotype (HLADR), HLA-DRA (gene 3122)
In words: BSK_3C_HLADR: BioMAP Diversity Plus: 3C Assay for Human Leukocyte Antigen - DR isotype (HLADR) Biomarker Activity (AID 2283019).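 On outcome: ELISA of cell-surface HLA-DR on HUVEC 24 h after dosing.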 As to conditions: primary human endothelial cells (HUVEC); actives raise or lower the signal. In a few lines:
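Bidirectional fitting against DMSO was applied to the HLA-DR ELISA signal from human umbilical vein endothelial cells, 24 h post-dose. Cytotoxicity came from parallel SRB total-protein staining; 3C proliferation was counted by SRB at 48 h.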

Read-out in test [7]: Monokine induced gamma interferon (MIG), CXCL9 (gene 4283)
As to the kind of experiment: BSK_3C_MIG: BioMAP Diversity Plus: 3C Assay for Monokine induced gamma interferon (MIG) Biomarker Activity (AID 2283021).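 On AC50: MIG protein level measured by immunoassay in the treated endothelial cultures.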 The settings on record: primary human endothelial cells (HUVEC); actives raise or lower the signal. The procedure, abridged: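 After 24 h of treatment, human umbilical vein endothelial cultures (3C system) had their MIG biomarker level determined by ELISA, with DMSO serving as negative control.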

Test [8] addresses human Vitamin D Receptor (VDR), VDR (gene 7421) (UniProt P11473). In words: ATG_VDR_TRANS: Attagene TRANS-FACTORIAL HepG2 Assay for human Vitamin D Receptor (VDR) (AID 2283022; active means hit-call score of the fitted dose curve at least 0.9, where 1 is the maximum). In a few lines: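 Transactivation by an exogenous VDR-Gal4 chimera in transiently transfected HepG2 cells was measured as reporter transcript level 24 hours after chemical treatment. RT-PCR products were analysed by capillary electrophoresis and fitted in the positive direction relative to DMSO.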

Test [9] in a line: BSK_3C_SRB: Viability Assessment in the BioMAP Diversity Plus: 3C Assay (AID 2283023).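 Further: fitted both ways against DMSO so a hit may be signal rise or drop.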 The settings on record: primary human endothelial cells (HUVEC). In a few lines:
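Cytotoxicity readout in parallel HUVEC 3C cultures: after 24 h compound exposure, cells fixed with 10% TCA, stained with 0.1% SRB and read at 560 nm. Gain or loss relative to DMSO fitted.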

Read-out in test [10]: Matrix Metallopeptidase 1 (MMP1), MMP1 (gene 4312)
As to the kind of experiment: BSK_BE3C_MMP1: BioMAP Diversity Plus: BE3C Assay for Matrix Metallopeptidase 1 (MMP1) Biomarker Activity (AID 2283024). As to conditions: primary human bronchial epithelial cells; actives raise or lower the signal. In a few lines:
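Dose cells, wait 24 h, run MMP1 ELISA; cells are human bronchial epithelial primaries. Both increases and decreases relative to DMSO counted.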

Test [11] in a line: BSK_3C_Vis: BioMAP Diversity Plus: 3C Assay for Morphology Visualization (AID 2283025).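 Further: fitted both ways so gain or loss versus DMSO counts.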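 On AC50: light microscopy image of cell morphology used as background control.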 As to conditions: primary human endothelial cells (HUVEC). The procedure, abridged: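 Endothelial cells from human umbilical vein were treated with test chemicals for 24 h and inspected by light microscopy for changes in cell conformation.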
Read-out in test [12]: Pselectin, SELP (gene 6403)
As to the kind of experiment: BSK_4H_Pselectin: BioMAP Diversity Plus: 4H Assay for Pselectin Biomarker Activity (AID 2283026). As to conditions: primary human endothelial cells (HUVEC); actives raise or lower the signal. In a few lines: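 Human vascular endothelium from umbilical vein; P-selectin measured by ELISA at 24 h post-dose, with cytotoxicity checked by sulforhodamine B total-protein staining in parallel cultures (0.1% SRB after 10% TCA fixation, read at 560 nm).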

Test [13] in a line: BSK_4H_SRB: Viability Assessment in the BioMAP Diversity Plus: 4H Assay (AID 2283027).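 Further: cells exposed to compound for 24 h before staining.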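 On AC50: curves fitted both ways versus DMSO so AC50 may be loss or gain.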 The settings on record: primary human endothelial cells (HUVEC). In a few lines:
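Human umbilical vein endothelial cells, 24 h after chemical dosing; total protein measured by 0.1% sulforhodamine B staining after 10% TCA fixation, read at 560 nm. Bidirectional fitting against DMSO.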

Read-out in test [14]: Thrombomodulin, THBD (gene 7056)
As to the kind of experiment: BSK_3C_Thrombomodulin: BioMAP Diversity Plus: 3C Assay for Thrombomodulin Biomarker Activity (AID 2283029). As to conditions: primary human endothelial cells (HUVEC); actives raise or lower the signal. In a few lines: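 Thrombomodulin ELISA, human primary HUVEC, 24 h post-dose; data fitted in both directions relative to DMSO.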

Read-out in test [15]: Urokinase-type plasminogen activator receptor (uPAR), PLAUR (gene 5329)
In words: BSK_4H_uPAR: BioMAP Diversity Plus: 4H Assay for Urokinase-type plasminogen activator receptor (uPAR) Biomarker Activity (AID 2283030). The settings on record: primary human endothelial cells (HUVEC); actives raise or lower the signal. In a few lines: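 uPAR level read by ELISA on HUVEC cultures (BioMAP 4H) 24 h post-dosing, analyzed for gain or loss relative to DMSO. Parallel SRB staining assessed overt cytotoxicity.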

Read-out in test [16]: Interleukin-8 (IL8), CXCL8 (gene 3576)
As to the kind of experiment: BSK_3C_IL8: BioMAP Diversity Plus: 3C Assay for Interleukin-8 (IL8) Biomarker Activity (AID 2283020). As to conditions: primary human endothelial cells (HUVEC); actives raise or lower the signal. In a few lines: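 Human vascular endothelial cells (umbilical vein) in the 3C system; IL-8 level detected by ELISA at 24 h post-dose, with DMSO as baseline.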

The nature of test [17]: BSK_BE3C_SRB: Viability Assessment in the BioMAP Diversity Plus: BE3C Assay (AID 2283028). The settings on record: primary human bronchial epithelial cells. The procedure, abridged: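 Cytotoxicity read-out: SRB (0.1%) staining of TCA-fixed (10%) human lung bronchial epithelial cells, absorbance 560 nm, 24 h post-dosing. Curves fitted both directions relative to DMSO.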
The target of test [18] is Retinoic acid receptor RXR-alpha (Homo sapiens) (UniProt P19793). As to the kind of experiment: ATG_RXRa_TRANS: Attagene TRANS-FACTORIAL HepG2 Assay for human Retinoid X Receptor alpha (RXRa) (AID 2283012; active means hit-call score of the fitted dose curve at least 0.9, where 1 is the maximum). The procedure, abridged: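 Cells (HepG2) carried transiently transfected GAL4-responsive reporter units. Following a 24 h chemical incubation, reporter mRNA induction was read via RT-PCR fragment analysis; DMSO served as negative control and baseline.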
Sequence of Retinoic acid receptor RXR-alpha (Homo sapiens) (P19793 whole entry, looked up, the tested form may be a part): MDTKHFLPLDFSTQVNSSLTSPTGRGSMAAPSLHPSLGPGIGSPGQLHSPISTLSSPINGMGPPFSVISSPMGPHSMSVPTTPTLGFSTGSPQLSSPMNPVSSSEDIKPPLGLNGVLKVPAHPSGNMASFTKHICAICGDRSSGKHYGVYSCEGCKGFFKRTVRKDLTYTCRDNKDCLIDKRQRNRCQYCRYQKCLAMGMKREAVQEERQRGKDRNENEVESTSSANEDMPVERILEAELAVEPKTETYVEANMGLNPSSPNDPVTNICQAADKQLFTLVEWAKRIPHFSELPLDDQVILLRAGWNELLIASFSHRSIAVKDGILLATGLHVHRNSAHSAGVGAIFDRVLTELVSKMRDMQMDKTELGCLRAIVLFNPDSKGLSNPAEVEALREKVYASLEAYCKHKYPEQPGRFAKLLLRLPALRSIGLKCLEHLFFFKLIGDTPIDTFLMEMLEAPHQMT

In test [19] the target is human Thyroid Receptor alpha (THRa1), THRA (gene 7067) (UniProt P10827). In words: ATG_THRa1_TRANS: Attagene TRANS-FACTORIAL HepG2 Assay for human Thyroid Receptor alpha (THRa1) (AID 2283014; active means hit-call score of the fitted dose curve at least 0.9, where 1 is the maximum). In a few lines: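 Transcripts from GAL4-UAS-driven reporters, measured after 24 h compound exposure by RT-PCR plus capillary electrophoresis of 6-FAM-labeled fragments, were fitted for gain of signal relative to DMSO. Cells: transiently transfected HepG2 expressing NR-Gal4 chimeras.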
Sequence of human Thyroid Receptor alpha (THRa1), THRA (gene 7067) (P10827 whole entry, looked up, the tested form may be a part): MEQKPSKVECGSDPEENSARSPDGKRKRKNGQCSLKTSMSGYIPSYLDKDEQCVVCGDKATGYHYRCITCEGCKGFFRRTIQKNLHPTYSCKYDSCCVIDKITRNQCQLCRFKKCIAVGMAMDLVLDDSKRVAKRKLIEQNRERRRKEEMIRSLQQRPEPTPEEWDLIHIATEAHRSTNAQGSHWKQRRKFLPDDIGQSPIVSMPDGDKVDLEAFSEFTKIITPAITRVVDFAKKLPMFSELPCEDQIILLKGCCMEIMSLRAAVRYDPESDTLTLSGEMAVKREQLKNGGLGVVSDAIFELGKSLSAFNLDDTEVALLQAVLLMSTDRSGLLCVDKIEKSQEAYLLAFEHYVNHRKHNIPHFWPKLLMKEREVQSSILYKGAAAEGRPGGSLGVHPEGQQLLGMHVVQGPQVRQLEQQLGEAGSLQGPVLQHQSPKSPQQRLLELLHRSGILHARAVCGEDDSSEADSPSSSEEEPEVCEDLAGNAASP

SMILES strings stand for the structures. Results filed as inconclusive are left out. Active and inactive are the calls of the source. How the source made its calls, unless noted: active means hit-call score of the fitted dose curve at least 0.9, where 1 is the maximum; inactive means score below 0.9.

What is called AC50 is the concentration giving half of the maximal activity seen.

Sequence of human Vitamin D Receptor (VDR), VDR (gene 7421) (P11473 whole entry, looked up, the tested form may be a part): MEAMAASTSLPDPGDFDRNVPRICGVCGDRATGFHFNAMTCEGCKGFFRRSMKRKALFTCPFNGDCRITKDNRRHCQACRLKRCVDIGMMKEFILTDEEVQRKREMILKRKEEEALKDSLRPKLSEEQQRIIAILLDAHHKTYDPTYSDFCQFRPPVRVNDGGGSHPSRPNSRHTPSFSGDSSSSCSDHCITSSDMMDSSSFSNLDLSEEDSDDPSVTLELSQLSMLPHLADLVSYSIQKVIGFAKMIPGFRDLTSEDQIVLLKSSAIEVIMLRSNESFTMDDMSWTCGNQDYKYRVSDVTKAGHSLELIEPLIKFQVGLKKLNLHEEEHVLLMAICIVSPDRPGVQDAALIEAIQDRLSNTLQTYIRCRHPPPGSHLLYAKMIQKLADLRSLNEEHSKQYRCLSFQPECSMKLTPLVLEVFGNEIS
Sequence of E-selectin (Homo sapiens) (P16581 whole entry, looked up): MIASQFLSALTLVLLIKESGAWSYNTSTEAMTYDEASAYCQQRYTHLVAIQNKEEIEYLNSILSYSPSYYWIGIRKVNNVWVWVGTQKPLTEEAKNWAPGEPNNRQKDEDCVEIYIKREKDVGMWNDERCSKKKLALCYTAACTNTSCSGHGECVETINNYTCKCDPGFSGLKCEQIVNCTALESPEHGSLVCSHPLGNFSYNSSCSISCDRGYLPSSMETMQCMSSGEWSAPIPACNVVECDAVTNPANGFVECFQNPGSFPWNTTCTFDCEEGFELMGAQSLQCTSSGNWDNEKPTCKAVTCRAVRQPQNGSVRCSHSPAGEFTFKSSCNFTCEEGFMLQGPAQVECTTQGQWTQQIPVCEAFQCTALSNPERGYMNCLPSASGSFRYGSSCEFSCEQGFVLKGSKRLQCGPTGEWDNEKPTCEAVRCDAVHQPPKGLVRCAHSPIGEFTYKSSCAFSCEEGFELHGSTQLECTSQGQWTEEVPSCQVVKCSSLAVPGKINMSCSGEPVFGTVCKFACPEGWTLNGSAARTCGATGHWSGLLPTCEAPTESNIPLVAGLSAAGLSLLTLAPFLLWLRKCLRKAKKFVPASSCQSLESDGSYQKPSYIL
Sequence of human Retinoid X Receptor beta (RXRb), RXRB (gene 6257) (P28702 whole entry, looked up): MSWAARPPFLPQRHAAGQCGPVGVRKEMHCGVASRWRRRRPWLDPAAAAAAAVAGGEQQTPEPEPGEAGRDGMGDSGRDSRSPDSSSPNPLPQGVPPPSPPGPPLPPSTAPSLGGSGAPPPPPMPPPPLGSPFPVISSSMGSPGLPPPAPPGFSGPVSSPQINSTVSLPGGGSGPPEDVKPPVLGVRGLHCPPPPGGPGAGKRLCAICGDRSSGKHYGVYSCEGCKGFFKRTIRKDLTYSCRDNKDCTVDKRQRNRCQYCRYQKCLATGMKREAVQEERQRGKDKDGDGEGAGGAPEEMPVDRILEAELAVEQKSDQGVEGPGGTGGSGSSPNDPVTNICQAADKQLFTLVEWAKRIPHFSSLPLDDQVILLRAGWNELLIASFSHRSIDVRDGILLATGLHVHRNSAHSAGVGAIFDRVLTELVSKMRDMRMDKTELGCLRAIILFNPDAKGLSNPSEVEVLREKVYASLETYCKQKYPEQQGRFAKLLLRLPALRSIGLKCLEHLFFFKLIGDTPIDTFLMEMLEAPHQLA

For the molecule `Cc1cccc([N+](=O)[O-])c1`, the molecule was classed as inactive in test [1], in test [2], in test [3], in [4], in test [5] and in [6]. Further, the outcome in [7], in test [8], in test [9], in test [10], in test [11] and in [12] was inactive. Moreover, the outcome in test [13], in test [14] and in test [15] was inactive.

Turning to `O=C(O)C(F)(F)C(F)(F)C(F)(F)C(F)(F)C(F)(F)F`, the molecule was classed as inactive in test [1], in test [2], in [3], in test [4], in test [5] and in [6]. Further, the result in test [16], in test [7], in test [9], in [10], in test [11] and in test [12] was inactive. The outcome in test [13], in [17], in test [14] and in test [15] was inactive.

For the molecule `ClC(Cl)=C(c1ccc(Cl)cc1)c1ccc(Cl)cc1`, the molecule was called inactive in test [18], in test [19], in test [3], in test [8] and in test [14]. Moreover, the concentration at half-maximal activity (AC50) is 17.5 µM (active) [middle of 4 runs] in test [1]; 30.7 µM (active) in test [2]; 20 µM (active) in test [5]; 30.5 µM (active) in test [6]; 35 µM (active) in test [7]; 29.2 µM (active) in [9]. Besides, the concentration at half-maximal activity (AC50) is 25.2 µM (active) in [10]; 37.3 µM (active) in test [11]; 31.3 µM (active) in [12]; 30.6 µM (active) in [13]; 32.8 µM (active) in test [15].

Take `Cc1cccc(C)c1N`: the outcome in test [2], in test [3], in test [4], in test [5], in test [6] and in test [7] was inactive. The outcome in test [9], in test [10], in test [11], in [13], in test [17] and in test [14] was inactive. Further, in test [15], the outcome was inactive.

Regarding `Cc1ccccc1[N+](=O)[O-]`, the outcome in test [2], in test [3], in test [4], in [5], in test [6] and in [16] was inactive. Besides, the outcome in test [7], in test [8], in test [9], in test [10], in [11] and in test [12] was inactive. Further, the outcome in test [13], in [17], in test [14] and in test [15] was inactive.

For the molecule `Nn1cnnc1`, the outcome in [19], in test [2], in [3], in test [4], in test [5] and in [6] was inactive. In addition, the result in test [7], in [9], in test [10], in [11], in [13] and in test [14] was inactive. Further, the result in [15] was inactive.

Turning to `CCCCCCOC(=O)c1ccccc1C(=O)OCCCCCC`, the call in [18], in [1], in [2], in test [3], in test [5] and in test [6] was inactive. The outcome in test [7], in [10], in test [11], in [13], in test [14] and in [15] was inactive. Further, the AC50 is 29.1 µM (active) in test [4] and 15.1 µM (active) in test [9].
